Measured values as given in PubChem BioAssay AID743279 (National Center for Advancing Translational Sciences (NCATS), 2014).
Screen size: about 360,000 compounds; about 17,000 (4.7%) were called active. Inconclusive results (about 5%) are left out. What follows is part of a selection rich in actives, with near analogues and random picks from the rest. Unmarked numbers belong to inactive results. No stated cut-off is given here; in the data, active means activity change below about -50%; inconclusive means mostly about -30% to -49%; inactive means weaker than that.

Experiment: qHTS for Inhibitors of Inflammasome Signaling: IL-1-beta AlphaLISA Primary Screen
Settings: THP-1 LPS/ATP IL-1B secretion, 16 h; at 57.5 µM, stronger effect = lower value
In short: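 Secreted IL-1B measured by AlphaLISA bead assay after 16 h compound exposure of THP-1 cells; compounds (final up to 57.5 uM) added 1 h before LPS (250 ng/mL) and ATP (1.25 mM) stimulation; lower signal means less secretion.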
On the % scale 0 is the no-effect control and ±100 the full control effect.

| SMILES | activity change |
| --- | --- |
| O=C(O)C(=Cc1ccc([N+](=O)[O-])cc1)CCc1ccccc1 | 0.991% |
| COc1cccc2oc(CCc3ccccc3)cc(=O)c12 | -5.15% |
| O=C(CO/N=C/c1ccc(OC(F)F)cc1)NCc1ccc(F)cc1 | -66.2% (active) |
| COc1ccc([C@H]2CC(=O)C[C@@H](CCn3cc(CC4CCCC4)nn3)O2)cc1 | 10.9% |
| CN(C)c1ccc(/C=C/C(=O)c2ccc(O)cc2)cc1[N+](=O)[O-] | -97.8% (active) |
| CN(C)CCNC(=O)/C(=C/c1cccc([N+](=O)[O-])c1)NC(=O)c1ccccc1 | -4.01% |
| CCN(CC)c1ccc(C(=O)N/N=C(\C)c2cccc(OC)c2)cc1 | 96.6% |
| COc1cc([C@H](Cc2ccccc2)NC(C)=O)oc(=O)c1 | 22.9% |
| CCOCCC(=O)Nc1ccc2c(c1)c(=O)n(C)n2-c1ccc2ccccc2c1 | 87.4% |
| CC1CCN(C(=O)CSc2nnc(-c3ccco3)n2N)CC1 | 3.36% |
| CCOC(=O)c1oc2ccccc2c1NC(=O)c1cccs1 | -2.68% |
| O=[N+]([O-])c1ccccc1OCCCCN1CCCCC1 | 15.9% |
| COCC(C)NC(=O)CSc1nc2nn(-c3ccccc3)c(=O)c-2c2n1CCCCC2 (stereo not given) | -2.5% |
| CCOCC(=O)Nc1ncc(S(=O)(=O)c2ccc([N+](=O)[O-])cc2)s1 | 20.1% |
| N#C/C=C\Oc1ccc(Cl)cc1N | -9.78% |
| CCN(C(=O)CSc1nnc2ccccn12)C1CCS(=O)(=O)C1 (stereo not given) | -2.9% |
| COc1ccc(CCNc2cc(N3CCN(C(=O)c4ccccc4OC)CC3)ccc2[N+](=O)[O-])cc1OC | 42.9% |
| Cc1ccccc1Nc1nc(-c2cccnc2)cs1 | -83.1% (active) |
| Cc1cccc(OP(=O)(Nc2c(C)n(C)n(-c3ccccc3)c2=O)Oc2cccc(C)c2)c1 | -27.9% |
| CC1(C(=O)Nc2cccc3c2CCCC3)CCN1C(=O)C1(c2ccccc2)CC1 (stereo not given) | 2.24% |
| COc1ccc(-c2nn3c(-c4ccccc4)nnc3s2)cc1OC | -54.1% (active) |
| CCOc1cc(C(C(=O)NCC2CCCO2)N(C(=O)Cn2nnc3ccccc32)c2cccc(OC)c2)ccc1O (stereo not given) | -7.04% |
| O=C(Nc1cccc(Cc2ccccc2)c1)Nc1ccc2nc([C@@H]3O[C@H](CO)[C@@H](O)[C@H](O)[C@H]3O)[nH]c2c1 | 33.4% |

| SMILES | activity change |
| --- | --- |
| CCc1ccc(-c2nn(-c3ccccc3)cc2CSC(=N)N)cc1 | -102% (active) |
| COc1ccccc1C(=O)c1ccccc1C(=O)c1ccccc1 | -7.51% |
| CCC(C)(C)n1nnnc1C(c1ccc(OC)c(OC)c1)N1CCN(C(=O)c2ccco2)CC1 (stereo not given) | 1.37% |
| COc1ccc(C(=O)Nc2ccccc2C(=O)N2CCN(c3ccccc3)CC2)cc1 | 0% |
| COc1cc(NS(=O)(=O)c2ccc3ccccc3c2)c2ncccc2c1 | 20.6% |
| Cn1c(N)cc(=O)n(C)c1=S | 19% |
| CCCC[C@@H]1CN=C(N)N1CCc1cc(C(F)(F)F)cc(C(F)(F)F)c1 | -103% (active) |
| O=C(NNC1=C(C(=O)C(F)(F)F)CCC1)c1ccncc1 | 28.1% |
| COCCn1cnnc1SCC(=O)Nc1cccc(S(=O)(=O)N2CCCCC2)c1 | 5.3% |
| Cc1ccc(NC(=O)CCCNC(=O)c2ccc(Cl)cc2)cc1S(=O)(=O)N1CCCCC1 | -6.38% |
| CCOc1ccccc1-c1cc(C(=O)N/N=C(\C)c2cccnc2)c2ccccc2n1 | 6.38% |
| Cc1cccc(NC(=O)Nc2ccc3c(c2)OCO3)n1 | -14.3% |
| Cc1c(NC(=O)CSc2nnc(-c3cccnc3)n2N)c(=O)n(-c2ccccc2)n1C | 25.5% |
| O=C(O)C(=Cc1ccccc1[N+](=O)[O-])c1ccccc1 | 12.6% |
| CCOC(=O)C1C(C)C(C(C)(C)C)N(S(=O)(=O)c2ccc(C)cc2)C1c1ccccc1 (stereo not given) | -15.7% |
| CC1CCCCC1NC(=O)/C(C#N)=C/C=C/c1ccccc1[N+](=O)[O-] (stereo not given) | -103% (active) |
| COc1cc(CCN=Cc2ccccc2O)c([N+](=O)[O-])cc1OC | 13.4% |
| COc1ccc(CCNC(=O)Nc2ccc3c(c2)c(=O)n(C)n3C)cc1OC | -16.8% |
| CCCNC(=O)c1cc(C2CCCCN2C(=O)OC)on1 (stereo not given) | 0% |
| Cc1cccc(NC(=S)NCc2ccc3[nH]c4c(c3c2)CCCC4)c1 | -10.4% |
| Cn1c(=O)[nH]c2c(c(C(=O)O)nn2C)c1=O | -10.6% |
| OC(COc1ccc2c(c1)CCC2)CN1CCN(c2cccc(Cl)c2)CC1 (stereo not given) | -64.8% (active) |
| CCCCCCN1CCN(C2CN(Cc3cn(CCCCCC)nn3)S(=O)(=O)C2)CC1 (stereo not given) | -17.7% |

| SMILES | activity change |
| --- | --- |
| CCOC(=O)c1ccc2[nH]c(C)c(CN3CCN(C)CC3)c(=O)c2c1 | 13.2% |
| COc1ccc(OC)c(-n2cc3c(=O)n(C)c(=O)n(C)c3c2)c1 | 33% |
| COc1ccc(CC2(CO)CCN(Cc3cnn(C)c3)CC2)cc1 | 12.5% |
| COc1ccc(S(=O)(=O)N2CCCCC2c2cc(C(=O)NCc3ccc(F)cc3)no2)cc1 (stereo not given) | -1.6% |
| CCCS(=O)(=O)NC(=O)C1(C)CCCN(C(=O)c2cc(C)on2)C1 (stereo not given) | 19.3% |
| CCOc1ccc(OCc2ccc(C(=O)Nc3cccc(C)n3)o2)cc1 | -69% (active) |
| CC(=O)Oc1c(C(=O)c2nnc(C)o2)c(=O)n(Cc2ccccc2)c2ccccc12 | -63.6% (active) |
| O=[N+]([O-])c1ncc(Br)cc1Nc1ccccc1 | -71.2% (active) |
| COc1ccc([C@H]2C[C@@H](n3cc(COC(=O)c4ccccc4)nn3)[C@H](O)CN2C(=O)c2cccs2)cc1 | 3.71% |
| CCOC(=O)C1=CC[C@@H](c2ccccc2)N(S(=O)(=O)c2ccc(C)cc2)[C@H]1c1ccc(CC)cc1 | 52.6% |
| CC(C)=CCc1c(O)c(CC=C(C)C)c2occ(-c3ccc(O)cc3)c(=O)c2c1O | -78.8% (active) |
| CCCC/C=C/c1cccc2nncn12 | 0% |
| Cc1ccc(C(=O)N2CCCC(c3ccccc3)=N2)cc1 | -5.32% |
| CC1CN(C(=O)c2ccc3c(c2)OCO3)OC(c2ccccc2)O1 (stereo not given) | -0.281% |
| CCNC(=S)Nc1ccc(OC(F)(F)F)cc1 | -1.65% |
| CCn1nc(C)c(NC(=O)/C=C/c2ccc(OC)c(COc3ccc(Br)cc3)c2)c1C | -50.3% (active) |
| NS(=O)(=O)c1ccc(CNC(=O)c2cccc(Oc3ccccc3)c2)cc1 | -74.2% (active) |
| CCCc1cc(=S)n2c([nH]c3ccccc32)c1C#N | -9.7% |
| O=C1CSC(=S)N1/N=C/c1ccc(O)c([N+](=O)[O-])c1 | 23.5% |
| Cc1ccc(S(=O)(=O)NCCC(=O)NC2CCN(Cc3ccccc3)CC2)cc1 | -11.3% |
| CCC1(C)COC(c2ccc(OC)c(OC)c2)OC1 (stereo not given) | 10.5% |
| Cc1ccccc1C(=O)NCC(c1ccco1)N1CCc2ccccc21 (stereo not given) | -20.8% |
| O=C(Nc1ccc(F)cc1)C(CCc1ccccc1)N1CCN(CC(=O)N2CCCC2)CC1 (stereo not given) | -1.84% |

| SMILES | activity change |
| --- | --- |
| O=C(c1c(F)cccc1Cl)N1CCN(c2ccccn2)CC1 | -9.43% |
| CCCc1nc2oc3c(=O)[nH]cnc3c2c2c1COC(C)(C)C2 | 17.7% |
| CCC(C(=O)NCc1cccnc1)n1nc(C)c2sc3ccccc3c2c1=O (stereo not given) | -16.1% |
| C/C(=C\C(=O)c1cccnc1)Nc1ccc(C)c(C)c1 | -17.1% |
| CCOC(=O)c1c(CN2CCOCC2)n(-c2ccccc2)c2ccc(O)cc12 | -54.1% (active) |
| Cc1cccc(S(=O)(=O)N(C)C[C@@H]2OCc3cnnn3CCCC(=O)N([C@H](C)CO)C[C@@H]2C)c1 | -0.819% |
| CCOCCCN(C)C1CCN(C(=O)c2oc3ccccc3c2NC(=O)Cc2cccc([N+](=O)[O-])c2)CC1 | -15.5% |
| CCCc1[nH]nc2c1C(c1ccc(Br)s1)C(C#N)=C(N)O2 (stereo not given) | -99.8% (active) |
| O=C(c1cc(Cl)cc(Cl)c1)N1CCC(=O)N(C(COCc2ccccc2)Cc2ccccc2)CC1 (stereo not given) | -74.4% (active) |
| COc1ccc(Cl)cc1N(CC(=O)N/N=C/c1ccc(OCC(N)=O)cc1)S(C)(=O)=O | 34.5% |
| CC[C@]12c3[nH]c4ccc(OC)cc4c3CCN1C(=O)C(CC(=O)NCc1ccco1)C[C@@H]2C(=O)N1CCN(C(=O)C2CC2)CC1 (stereo not given in full) | 16.2% |
| COc1ccc(NC(=O)c2sc(=O)n(Cc3ccc(S(=O)(=O)N(C)C)cc3)c2C)cc1 | 6.5% |
| O=S1(=O)CC(N2CCN(Cc3ccccc3F)CC2)CN1Cc1cn(Cc2ccccc2)nn1 (stereo not given) | 14% |
| Cc1nnc(NC(=O)Nc2ccc(Cl)c(Cl)c2)s1 | -94% (active) |
| CC(C)c1ccc(C=NNc2ccc([N+](=O)[O-])cn2)cc1 | 20.1% |
| COc1ccc(C)cc1NC(=O)CSc1cccc[n+]1[O-] | 0.963% |
| CSc1ncc(Cl)c(C(=O)Nc2cc(C)ccc2C)n1 | 25.6% |
| O=c1[nH]c2c(c(=O)n1-c1ccccc1)CCO2 | 0% |
| O=C(CCN1C(=O)c2ccncc2C1=O)Nc1cc(F)ccc1F | 36.2% |
| O=C(Nc1ccccc1)c1ccccc1Br | 9.09% |
| COC(=O)c1ccccc1NS(=O)(=O)c1ccc2[nH]c(=O)[nH]c2c1 | -16.3% |
